D2 PAM-1: HTS Assay for Positive Allosteric Modulators of the Human D2 Dopamine Receptor: Primary Screen for Potentiators; hit rate 0.34% among 340,000; D(2) dopamine receptor (Homo sapiens), P14416; HEK293 T-REx D2, calcium flux, EC20 dopamine potentiation; potentiation, % at 10 µM; AID 485347, 2010;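 active = potentiation over 3 SD above the plate norm, cut at about 30% in these data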; also: 0% is about no effect
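Potentiation of an EC20 dopamine calcium response measured kinetically over 180 s, after a preceding 180 s compound-only read flagging agonists. Cells: inducible Hek293 Trex D2 line, 4000/well, cultured overnight at 30 C before dye loading.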
D2 ag-1: HTS Assay for Allosteric Agonists of the Human D2 Dopamine Receptor: Primary Screen for Agonists; HEK293 T-REx D2 cells, calcium flux agonist mode; activation, % at 2 µM; hit rate 0.53% among 340,000;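 active = activation over 3 SD above normal in the single-dose calcium agonist read, cut at about 30% in these data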; also: 0% is about no effect
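In this primary screen, compounds producing a positive calcium signal within 180 s of addition to tetracycline-induced, force-coupled HEK293 Trex D2 cells are flagged; cells are dye-loaded with a no-wash calcium kit beforehand.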
D2 PAM-2: Beta-Arrestin HTS for Positive Allosteric Modulators of the Human D2 Dopamine Receptor: Potentiators. potentiation, % (no concentration beside the values). AID 624464, 2012. hit rate 0.23% among 360,000. DiscoveRx D2 beta-arrestin cells, luminescence, 90 min; 100% = 57 uM dopamine signal; in the data active = potentiation above about 50%; inconclusive = mostly about 30% to 49%
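D2 cells co-treated with compound plus 50 nM dopamine (EC20) for 90 min at 37 deg C to detect potentiation. Beta-arrestin recruitment was read as enzyme-fragment luminescence after 1 h at ambient temperature. Full response was set by 57 uM dopamine.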
D2 ag-2: Beta-Arrestin HTS for Positive Allosteric Modulators of the Human D2 Dopamine Receptor: Agonists; hit rate 0.084% among 360,000; AID 624465, 2012; D(2) dopamine receptor (Homo sapiens), P14416; activation, % (no concentration beside the values); DiscoveRx PathHunter D2 beta-arrestin, luminescence, 90 min; 100% = 57 uM dopamine signal; in the data active = activation above about 40%; inconclusive = between about 15% and that limit
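DiscoveRx PathHunter D2 beta-arrestin cells (2,100/well) attached overnight, then compound-stimulated 90 min at 37 C in HBSS/10 mM HEPES/0.1% Tween-20 buffer; beta-galactosidase complementation read by luminescence after 1 h at ambient temperature. Dopamine 57 uM final (EC100) as control.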
D2 antag: HTS Assay for Allosteric Antagonists of the Human D2 Dopamine Receptor: Primary Screen for Antagonists. D(2) dopamine receptor (Homo sapiens), P14416. HEK293 TREx D2 cells, calcium flux, dopamine EC80. inhibition, % at 10 µM. hit rate 2% among 340,000. AID 485344, 2010; in the data active = inhibition above about 30%; inactive = below that, where a call was filed; also: 0% is about no effect
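In this primary screen, negative modulation is detected by tracking calcium flux after an EC80 dopamine challenge in inducible HEK293 T-REx D2 cells preexposed to test compound for 180 s.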
D3 arrestin ag: qHTS of D3 Dopamine Receptor Agonist: D3 Dopamine Receptor B-arrestin Agonist Confirmatory Assay; shares compounds with D2 ag-1; DiscoveRx D3 beta-arrestin cells, luminescence, 90 min; Potency, µM (titrated, usually from 76.9 µM), inactives show at the top dose activation, hits mostly activators; hit rate 4% among 2,300; AID 720506, 2013;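 also: potency is read from the fitted curve at half-maximal effect; 100% = dopamine control response; nearly all actives have a fitted effect of over 70% in size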
Target sequence (P35462 whole entry, looked up): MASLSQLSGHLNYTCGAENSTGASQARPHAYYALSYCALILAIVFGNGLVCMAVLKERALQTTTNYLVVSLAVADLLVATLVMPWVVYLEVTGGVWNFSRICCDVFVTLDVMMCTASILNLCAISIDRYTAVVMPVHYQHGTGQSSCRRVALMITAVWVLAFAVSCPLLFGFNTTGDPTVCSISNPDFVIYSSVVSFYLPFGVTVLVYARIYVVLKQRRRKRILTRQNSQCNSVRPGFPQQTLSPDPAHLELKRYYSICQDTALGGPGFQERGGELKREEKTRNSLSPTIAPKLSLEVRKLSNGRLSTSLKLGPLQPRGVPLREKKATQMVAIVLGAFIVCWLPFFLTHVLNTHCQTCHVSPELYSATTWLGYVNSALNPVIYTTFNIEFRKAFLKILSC
D2 ag-3: qHTS of D3 Dopamine Receptor Agonist: D2 Dopamine Receptor B-arrestin Agonist Counterscreen; Potency, µM (series often up to 76.9 µM), without a hit: top-dose activation, usual class: activators; DiscoveRx PathHunter D2 beta-arrestin, luminescence, 90 min; response scale: percent relative to full dopamine signal; shares compounds with D2 ag-1; hit rate 5.9% among 2,300; also: potency is read from the fitted curve at half-maximal effect; % of control where 0% means no effect; nearly all actives have a fitted effect of over 70% in size
Active calls of the source: *; ? = inconclusive; . = no result given; ! = not active in a repeat. Only some compounds are listed: those with a hit (about 2.4% of all), similar ones and a draw of the others. Unless noted, calls follow the shape of the dose curve; as a rule, active = well fitted activation curve with a large enough effect; inconclusive = small, poorly fitted or top-dose-only effect; inactive = flat fitted curve, though single readings scatter.

SMILES	D2 PAM-1	D2 ag-1	D2 PAM-2	D2 ag-2	D2 antag	D3 arrestin ag	D2 ag-3
CN1CCN(/C(=N\O)c2nonc2N)CC1	-7	0	-35	-3	-5	.	.
O=C(CN1CCN(c2ccccc2)CC1)Nc1ccc(Oc2ccccc2)cc1	-30	55*	18	11	58*	?	?
NNC(=O)CN1C(c2ccc(Cl)cc2)=Nc2ccc(Br)cc2C1c1ccccc1 (centres undefined)	-27	0	-32	-2	.	.	.
Cc1cccc(C(=O)NCC(=O)N2CC=C(c3ccccc3)CC2)c1	-5	0	1	1	0	-1%	-1%
COc1ccc(S(=O)(=O)Nc2ccccc2OC)cc1NC(=O)Cc1cccs1	12	-1	-18	1	-24	.	.
COc1ccc(NC(=O)C2CCCN(S(=O)(=O)c3ccc(F)cc3)C2)cc1 (centres undefined)	0	0	.	.	.	.	.
Cc1ccc(NC(=O)C[n+]2cc(-c3ccccc3)n3c2CCC3)cc1	-30	71*	-12	-2	56*	-10%	2%
Cc1c(C(N)=O)nnn1-c1ccc(Br)cc1	7	1	.	.	.	.	.
COc1ccc(Cl)cc1Nc1cc(C)nc2nc(-c3ccccc3C)nn12	-2	-1	.	.	.	.	.
O=C(NCCCn1ccnc1)c1sc2cc([N+](=O)[O-])ccc2c1Cl	.	.	1	2	.	.	.
Cc1ccccc1OCC(=O)Nc1ccccc1-c1ccccc1NC(=O)COc1ccccc1C	-3	0	-20	-4	-1	.	.
COc1ccccc1CN1CCNC(=O)C1=O	1	1	.	.	.	.	.
Cc1nn(-c2ccc(Cl)cc2)c(N)c1C(O)(CSc1nccn1C)C(F)(F)F (centres undefined)	6	1	-4	1	9	.	.
CSc1ccc(CCNC(=O)Cn2ncn3c(cc4ccccc43)c2=O)cc1	-6	.	.	.	.	.	.
N#C/C(=C\c1ccc(-c2ccccc2C(=O)O)o1)c1nc2ccccc2[nH]1	5	8	2	-9	-17	3%	-3%
Cc1ccc(-n2c(N)cc(=O)nc2SCC(=O)N2CCN(c3ccccc3)CC2)cc1	-30	66*	-22	9	64*	-30%	9%
CC(=O)c1ccc(OCC(O)CN2CCN(c3ccccn3)CC2)cc1 (centres undefined)	-20	83*	94*	47*	88*	?	4µM*
CN(CC(=O)Nc1ccc(F)cc1)C(=O)CSc1ccc2c(c1)OCCO2	-16	0	-2	-2	9	.	.
CCN1C(=O)CCCc2ccccc21	6	0	-4	1	8	.	.
Cc1cccc(C)c1NC(=O)NCCCN1CCN(c2ccccc2)CC1	-29	74*!	-12	?	72*	?	?
CN(C)S(=O)(=O)c1ccc(C(=O)NCCS(=O)(=O)N2CCN(c3ccccc3)CC2)cc1	5	1	.	.	.	.	.
O=C(CSc1ncc(-c2ccccc2)[nH]1)Nc1cccc(Br)c1	-11	.	.	.	.	.	.
Cc1cc(C)nc(NNS(=O)(=O)c2ccc(Cl)cc2)n1	.	.	-40	-15	.	.	.
[O-]/C(=C(\C(=S)Nc1ccccc1F)[n+]1ccccc1)c1ccc(OC(F)F)cc1	1	0	-5	-3	-7	.	.
CN(CCNC(=O)c1ccc(CS(=O)(=O)c2ccc(Br)cc2)o1)CCc1ccccc1	-25	53*	-13	-2	24	-21%	14%
SMILES	D2 PAM-1	D2 ag-1	D2 PAM-2	D2 ag-2	D2 antag	D3 arrestin ag	D2 ag-3
CCOc1ccccc1NC(=O)COC(=O)c1ccccc1SCC(=O)N1CCCC1	2	0	8	6	1	.	.
Cc1nn(-c2ccccc2)c(C)c1/C=C/C(=O)OC(C)C(=O)Nc1ncc(Cl)cc1Cl (centres undefined)	-22	30*	-17	-4	-5	2%	0%
CCN1C(=O)C(Cc2nc3ccccc3c(=O)n2C)c2cc(C)ccc21 (centres undefined)	-6	1	.	.	.	.	.
CN(C)c1ccc(/C=N/N(CCO)C2=NS(=O)(=O)c3ccccc32)cc1	0	6	-19	-9	-7	6%	-1%
Cc1cc(NC(=O)CN2CCN(c3ccccn3)CC2)ccc1Br	-19	37*	-2	7	17	16µM*	17%
COc1ccccc1NC(=S)NNC(=O)c1nn(C)c(C)c1Br	-6	2	-13	-6	-4	.	.
CC(=O)Nc1cc(-c2ccccc2)ccc1O	8	1	1	-2	-2	.	.
CCOc1cc(N2CCOCC2)c(OCC)cc1NC(=O)COc1cccc(CC)c1	14	0	1	-2	-34	-9%	2%
CCOc1cccc(OCCCCN2CCCCC2)c1	-18	1	-33	-2	-10	.	.
COc1ccc(S(=O)(=O)N2CCC(N3CCN(c4ccccc4OC)CC3)CC2)cc1	-20	37*	-13	1	-15	-8%	7%
COc1ccc(NC(=O)CN(C)C(=O)C2CSC3(C)CCC(=O)N23)cc1 (centres undefined)	0	1	6	-3	-10	-3%	1%
O=C(CSC1=NS(=O)(=O)c2cc(Cl)ccc2N1)NCCc1ccccc1	-20	41*	8	2	21	8%	6%
COC(=O)c1cc(OC)c(OC)cc1NC(=O)c1ccc2c(c1)CCN2S(=O)(=O)c1ccccc1	0	.	.	.	.	.	.
Nc1nc(Nc2cccc(F)c2)nc(N2CCOCC2)c1[N+](=O)[O-]	-12	0	-10	4	-7	.	.
O=S(=O)(c1ccc2ccccc2c1)N1CCOCC1	25	1	-5	1	-4	.	.
CCN(CC)CCSc1nnc2c3ccccc3n(Cc3ccccc3)c2n1	-13	0	-26	-5	60*	-10%	-6%

Source: PubChem BioAssay
